Records with an inconclusive call do not appear. Values without a mark were called inactive. The source made the active and inactive calls. Calls follow the shape of the dose curve; as a rule, active = well fitted inhibition curve with a large enough effect in the repeat runs; inconclusive = weak or mixed curves, or effect the other way; inactive = no such curve, though single readings can be large or run the other way.
% is scaled to controls: 0 for no effect and ±100 for the full control effect; potency is read from the fitted curve at half-maximal effect.

Sequence of Nuclear receptor subfamily 1 group I member 3 (Homo sapiens) (Q14994 whole entry, looked up): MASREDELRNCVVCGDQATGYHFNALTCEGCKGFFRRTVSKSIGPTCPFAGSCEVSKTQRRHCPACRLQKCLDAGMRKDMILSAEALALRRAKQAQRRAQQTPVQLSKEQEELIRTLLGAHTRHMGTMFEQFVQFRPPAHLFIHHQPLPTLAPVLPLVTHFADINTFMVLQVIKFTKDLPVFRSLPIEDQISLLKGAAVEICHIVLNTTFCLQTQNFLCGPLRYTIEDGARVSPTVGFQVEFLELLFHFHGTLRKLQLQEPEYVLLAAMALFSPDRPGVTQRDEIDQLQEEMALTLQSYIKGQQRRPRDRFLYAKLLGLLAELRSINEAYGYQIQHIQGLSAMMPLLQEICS

The target of this assay is Nuclear receptor subfamily 1 group I member 3 (Homo sapiens) (UniProt Q14994). In words: qHTS assay to identify small molecule antagonists of the constitutive androstane receptor (CAR) signaling pathway (AID 1224838).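 Also: HepG2 cells stably expressing hCAR with CYP2B6 luciferase reporter stimulated by CITCO; nearly all actives have a fitted effect of over 40% in size.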 To be noted: HepG2-CYP2B6-hCAR luciferase, CITCO-stimulated, 24 h; series mostly up to 92.4 µM; activity, negative = inhibition: at the top concentration. In outline:
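Read-out: ONE-Glo luciferase luminescence after 30 min at room temperature. HepG2-CYP2B6-hCAR double-stable cells, compounds in 15-point titration plus 50 nM CITCO final, 24 h at 37 C/5% CO2.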
As for `C/C=C/CO`, the “activity, negative = inhibition” value was 5.99%. The same measure, in the same setting: the value for `NC(=O)C(=O)N/N=C/c1ccc([N+](=O)[O-])o1` was 2.69% [at 42.5 µM]. Consider `COc1ccc(C#N)cc1`, for which the “activity, negative = inhibition” value was 11.3%. The same measure, in the same setting: the figure for `C=CC(C)C#N` (stereo unspecified) is -8.75%.

Take `CN(C)CCN1CCOCC1`: the “activity, negative = inhibition” value was -8.94%. The same measure, in the same setting: the value for `O=C1OC(=O)c2ccc3c4c(ccc1c24)C(=O)OC3=O` was -9.72%; that for `O=C1OC(=O)c2cccc3cccc1c23` was -4.72%. Same read-out and setting: the figure for `Cc1ccc(-n2[nH]c(C)c(N=Nc3cccc(-c4cccc(C(=O)O)c4)c3O)c2=O)cc1C` is 2.23% [at 42.5 µM]; for `CCCCCCS` it is 2.77%; for `CC(C)(C)C1=CC(=O)C=C(C(C)(C)C)C1=O` it is 11.5%. Take `c1ccc2c(c1)CCC2`: the “activity, negative = inhibition” value is 9.13%. `CCN=C1C=CC(=C(c2ccc(N(CC)CC)cc2)c2ccc(N(CC)CC)cc2)c2ccccc21`: the Potency was 6.08 µM (active). With `CC(=O)c1ccccc1N`, the “activity, negative = inhibition” value is 0.158%.

As for `N#CSCSc1nc2ccccc2s1`, the Potency is 30.6 µM (active).

For the compound `Nc1ncnc2c1ncn2[C@@H]1O[C@H](COP(=O)(O)O)[C@@H](O)[C@H]1O`, the “activity, negative = inhibition” value is -7.59% [at 42.5 µM].

For `CC1CNCC(C)O1` (stereo unspecified), the “activity, negative = inhibition” value is -17%. Consider `C[Si](C)O[Si](C)C`, for which the “activity, negative = inhibition” value was 11.9%. Same read-out and setting: the figure for `ClC/C=C\CCl` is -12.7%. In the case of `CCCCCCCCCCCCOC(=O)c1cc(O)c(O)c(O)c1`, the Potency was 76.6 µM (active). As to `CC(C)=C1CC[C@@H](C)CC1=O`, the “activity, negative = inhibition” value is -16.1%. Still for that read-out and setting: the value for `C=C1C(C)(C)[C@@]2(Cl)C(Cl)[C@]1(Cl)C(Cl)(Cl)C2(Cl)Cl` (stereo partly specified) was -10.8%.

For the compound `CCCCN(C)C`, the “activity, negative = inhibition” value is 9.13%. The same measure, in the same setting: the value for `CCc1cccc(C)c1` was -10.3%. On the same count and under the same terms, the value for `CCO[Si](CCCSSSSCCC[Si](OCC)(OCC)OCC)(OCC)OCC` was 27.1%. On the same count and under the same terms, the value for `CCN(CC)CCSC(=O)C(c1ccccc1)c1ccccc1` was -25.3% [at 42.5 µM]; that for `C[C@]12CC[C@H]3C(=CCc4cc(O)ccc43)[C@@H]1CCC2=O` was 98.3%. As for `OCCCS`, the “activity, negative = inhibition” value was 10.5%.

For `CCN(CC)CCOC(=O)C1(C2CCCCC2)CCCCC1`, the “activity, negative = inhibition” value was -25.4% [at 42.5 µM]. Take `CCc1ccc(C)nc1`: the “activity, negative = inhibition” value is 7.2%. On the same count and under the same terms, the figure for `CCC1(c2cnc[nH]2)Cc2ccccc2C1` is 92.6% [at 42.5 µM]; for `O=S(O)O` it is -9.95% [at 19 µM]. As for `CCCC(C)CCC(C)=O` (stereo unspecified), the “activity, negative = inhibition” value is -1.55%. Consider `CC(=O)Oc1ccc(C2(c3ccc(OC(C)=O)cc3)Oc3ccccc3NC2=O)cc1`, for which the Potency is 16.8 µM (active). Turning to `SCCCCCCCCS`, the “activity, negative = inhibition” value was 3.79%. The same measure, in the same setting: the figure for `CSc1c(Cl)c(Cl)c(Cl)c(Cl)c1Cl` is 41.8%; for `CCCCCCCCCCCC(=O)N(CC)CC` it is 74.2%.

Source of the values: PubChem BioAssay (Tox21).
